The list is not random: actives were taken first. Their share in the collection is about 3.6%.
Pf apPOL inh: Pf-apPOL inhibitors, biochemical, fluorescence | Plasmodium falciparum apicoplast DNA polymerase (apPOL) | Recombinant Pf-apPOL, molecular beacon fluorescence, 1.5 h | inhibition, % at 10 µM | hit rate 0.25% among 210,000 | AID 1794808, 2022
mHTT-CaM PPI inh: mutant huntingtin-calmodulin interaction inhibitors – biochemical, AlphaScreen, primary screen | P42858 | AlphaScreen His-mHTT/GST-CaM binding, luminescence | inhibition, % at 15 µM | hit rate 3.6% among 190,000;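 further: 0% = both proteins with DMSO and 100% = one protein alone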
* = called active by the depositor; x = no result given; ! = not confirmed by another sample. No stated cut-off is given here; in the data, active means inhibition above about 50%; inactive means the rest.

SMILES	Pf apPOL inh	mHTT-CaM PPI inh
C[N+](C)(C)CC(N)=O	-8	x
COc1cc2oc(=O)cc(CN(Cc3ccccc3)Cc3ccccc3)c2cc1Cl	1	19
NNc1nnc(-c2ccccc2)c(-c2ccccc2)n1	1	100*
O=C(Nc1cccc(F)c1)c1ccc(Cl)cc1Cl	-8	-17
C1CN(C2C3CC4CC(C3)CC2C4)CCO1 (configuration not stated)	-4	-2
Cc1ccc(S(=O)(=O)C(NC(=O)c2ccccc2)=C(Cl)Cl)cc1	-2	3
COc1ccc(N(C)C(=O)c2nc(C)n(C3CCN(S(C)(=O)=O)CC3)c2C)cc1	-12	86*
CCn1c(C2CCN(S(=O)(=O)c3ccc(Cl)cc3)C2)nc2cccnc21 (configuration not stated)	2	1
O=C(Cc1cccs1)NCCOc1ccc2nnc(-c3ccc(F)cc3)n2n1	3	-4
CC(=O)c1cc(C(=O)Nc2ccc(I)cc2)oc1C	-5	5
Cc1cccc(NC(c2ccccc2F)c2ccc3cccnc3c2O)n1 (configuration not stated)	-13	99*
Cc1ccc(C)c(NC(=O)CN2CCC3(CC2)N=C(c2ccc(F)cc2)C(=O)N3)c1	8	51*
Cc1cc(C)cc(C(=O)OCCCN(C)C2CN(Cc3cn(Cc4ccccc4Cl)nn3)S(=O)(=O)C2)c1 (configuration not stated)	-4	36
Cc1cccc(N2CCN(C(=O)c3cn4c(n3)CN(CC(C)C)CC4)CC2)c1C	-8	71*
O=C(CCSc1ccccc1)NCCOc1ccc(-c2ccccn2)nn1	3	100*
CN(C)c1ccc(CC2C(=O)Nc3ccccc32)cc1 (configuration not stated)	6	x
Cc1ccc(Nc2nc(C)nc3sc(C)cc23)c(Br)c1	-4	4
Cc1ccc(-n2nc(C)c3c2OC(N)=C(C#N)C3c2ccccc2[N+](=O)[O-])cc1 (configuration not stated)	-3	9
O=C(NCc1ccc(F)cc1)O[C@@H]1C[C@H]2C[C@@H]1[C@H]1CCCCN1C2=O	-6	-17
O=C(c1cc(-c2ccco2)n(C2CCS(=O)(=O)C2)n1)N1CCN(c2ccccn2)CC1 (configuration not stated)	-5	-3
COc1ccccc1/C=C1\SC(=O)N(Cc2ccc(F)cc2)C1=O	-6	-3
CC1=NN(c2ccccc2)C(=O)/C1=C/c1ccc(O)c(Cl)c1	1	22
Cn1c(N2CCC(C(=O)Nc3ccc(Cl)cc3)CC2)cc(=O)n(C)c1=O	-2	38
COc1cc([N+](=O)[O-])ccc1-c1ccc(C(=O)Nc2cccnc2)o1	0	61*
Nc1nc2ccccc2n1CCOc1ccc(Cl)cc1Cl	-3	75*
SMILES	Pf apPOL inh	mHTT-CaM PPI inh
CCn1cnc2ccc(-c3noc(-c4cccc(OC)c4)n3)cc21	0	76*
CCCCCCCCCn1cc[n+](CCCCCCCCC)c1C	x	100*
Cc1ccc(C2=NN(C(=O)CN3CCCCC3)C(c3cccn3C)C2)cc1C (configuration not stated)	-2	91*
C=CCn1c(C(=O)NCc2ccccn2)cc2sc(C)cc21	-2	56*
Cc1cccc(-n2nc3c(c2NC(=O)COc2ccc(Cl)cc2Cl)CS(=O)C3)c1C (configuration not stated)	-63	0
O=S1(=O)CC(N2CCCC2)CN1CCc1ccccc1 (configuration not stated)	-5	3
COc1ccc(N2C=C(C#N)S(=O)(=O)c3ccc(Cl)cc32)c(C)c1	-4	-6
CC(=O)N1CCc2nc3cc(-c4ccccc4Cl)[nH]n3c(=O)c2C1	2	-2
COc1ccc(-c2nc3ccc(C)cn3c2NC(=O)C2CCCCC2)cc1OC	3	36
O=C(c1ccc(Br)cc1)N1CCCCC1CCN1CCCCC1 (configuration not stated)	-8	2
Cc1ccccc1-c1ccc2oc(C3CCCN3S(C)(=O)=O)nc2c1 (configuration not stated)	-4	90*
CC1CCN(S(=O)(=O)N2CCCC(C(=O)NC3CCCC3)C2)CC1 (configuration not stated)	-17	-13
COc1cccc(-c2nc(-c3cccc([N+](=O)[O-])c3)no2)c1	-6	0
Cc1ccc(N2C(=O)S/C(=C\c3ccc(O)cc3)C2=O)cc1	-3	12
CCCCc1ccc(NC(=O)Cc2nn(C)c(=O)c3ccccc23)cc1	-11	11
Cc1ccc2c(C(=O)NCc3ccccc3Cl)cc(NC(=O)C(C)C)cc2n1	0	58*
COc1ccc(NC(=O)c2cc(S(=O)(=O)N3CCN(c4ccccn4)CC3)ccc2F)cc1	-4	15

Screens: PubChem, University of Kansas High Throughput Screening Laboratory
